About 83,000 compounds went through this panel and 20% of them were active in at least one assay; those are over-represented in the sample as a whole.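 48-hour exposure, single concentration, 96-well plates; percent growth endpoint where 0 means no net growth. Active: below 10.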 Active and inactive are the calls of the source.

The subject of this assay is MDA-MB-468 breast. Description: NCI-60 one-dose screen, 48 h (100 = growth as untreated, 0 = no growth, -100 = all killed). The conditions noted are these: 10 µM unless noted.
For `O=C(Nc1cccc(Cl)c1)c1cc(Cl)ccc1O`, the growth is -1.28% (active). With `Cc1cccc(C)c1NCc1nnc(-c2ccco2)o1` the figure was 100% (inactive); with `CCN(CC)c1ccc2cc(C(Nc3ccc(Cl)cc3)c3nnnn3C(C)(C)C)c(=O)oc2c1` (stereo not given), 109% (inactive); with `COc1ccc(C(=O)c2cc(OC)c(OC)c(OC)c2)cc1/C=C/C(=O)c1cc(OC)c(OC)c(OC)c1`, 73% (inactive).

`COc1cc(-c2nc3ccccc3[nH]2)ccc1OCC(=O)N=Nc1c(O)[nH]c2ccccc12`: the growth is -55.4% (active).

Source of the values: PubChem BioAssay (NCI).
